Assay outcomes from PubChem BioAssay.
hgDAF-12 ag: agonists of H. glycines DAF-12 nuclear receptor | 370,000 compounds, 1.8% hits | activation, % at 6.8 µM | HEK293 GAL4-hgDAF12 UAS-luciferase reporter, agonist luminescence; normalized to butyrate control;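 active means activation above a cutoff set at the mean of all screened compounds plus 3 SD, cut at about 10% in these data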;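 further: 0% = DMSO wells and 100% = sodium butyrate wells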
DAX1 inh-1: inhibitors of human orphan nuclear receptor DAX1 (NR0B1); inhibition, % at 6.75 µM; P51843; AID 504766; 340,000 compounds, 0.99% hits; HEK293 Gal4-DAX1 luciferase reporter, luminescence;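 active means inhibition above the mean over all tested compounds plus 3 SD, cut at about 4.2% in these data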;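 further: 0% = DAX1-transfected cells with DMSO and 100% = empty-vector control cells with DMSO; inhibition shows as a rise in luminescence from relieved DAX1 repression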
Target sequence (P51843 207-470 limits assumed): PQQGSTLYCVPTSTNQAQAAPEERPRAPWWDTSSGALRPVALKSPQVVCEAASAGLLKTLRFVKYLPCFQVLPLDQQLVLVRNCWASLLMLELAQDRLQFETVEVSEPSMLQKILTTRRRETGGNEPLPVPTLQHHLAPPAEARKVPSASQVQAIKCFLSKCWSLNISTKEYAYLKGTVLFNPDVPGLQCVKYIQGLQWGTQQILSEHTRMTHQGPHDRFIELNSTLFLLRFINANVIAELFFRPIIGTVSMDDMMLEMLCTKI
hcDAF12 agonist: activates DAF-12 receptor from parasite H. contortus | HEK293 hcDAF-12 lit1-tk-luc reporter, luminescence; 0% DMSO, 100% Δ7-dafachronic acid | activation, % at 6.8 µM | 370,000 compounds, 1.4% hits;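 active means activation above the mean of all tested compounds plus 3 SD, cut at about 5.5% in these data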;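 further: 100% = response to 3 µM Δ7-dafachronic acid high control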
ssDAF-12 act: activators of S. stercoralis DAF-12 nuclear receptor; HEK293 ssDAF-12/GRIP1 lit1-tk-luc reporter, luminescence; % of 3 µM dafachronic acid response; activation, % at 6.8 µM; 370,000 compounds, 1% hits;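 active means activation above the mean over all tested compounds plus 3 SD, cut at about 0.9% in these data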;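 further: 0% = DMSO-only wells and 100% = 3 µM delta7-dafachronic acid wells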
DAX1 inh-2: DAX1 (NR0B1) inhibition, primary screen | HEK293T StAR-luciferase reporter, SF-1/DAX-1 repression relief | inhibition, % at 6.8 µM | 370,000 compounds, 1.1% hits | AID 652010;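 active means inhibition above the mean over all tested compounds plus 3 SD, cut at about 3.6% in these data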;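 further: 0% = DAX-1 cells with DMSO and 100% = cells lacking DAX-1 with DMSO; higher inhibition means more luminescence from relief of DAX-1 repression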
Starred values were filed as active, the others as inactive; nt = no result shown. In the library only some 4.1% were active in any assay of this set; here they are far more common.

SMILES	hgDAF-12 ag	DAX1 inh-1	hcDAF12 agonist	ssDAF-12 act	DAX1 inh-2
Cc1n[nH]c(C)c1S(=O)(=O)NCCc1cccc(F)c1	1	nt	0	-1	0
Cc1c(C(=O)OCC(=O)NC(C)c2ccccc2)oc2ccccc12 (stereo unspecified)	1	1	5.7*	1	2
CC(C)C[C@H]1CN=C(Nc2ccccc2)N1CC1CCC(C(C)(C)C)CC1 (stereo partly specified)	nt	4.5*	nt	nt	nt
COc1cc(-c2nnc(SCC(=O)NN=Cc3c[nH]c4ccccc34)n2-c2ccccc2)cc(OC)c1OC	-4	nt	1	-1	-3
CCNC(=S)NNC(=O)CSc1nnc(-c2ccccc2)n1-c1ccc(Cl)cc1	0	nt	-4	-1	-1
CCOC(=O)C1=NOC2(C1)C(=O)Nc1c(Cl)cccc12 (stereo unspecified)	5	nt	5.7*	0	0
CC1(C)Cc2c(cnn2-c2ccc(F)cc2)C(NC(=O)C2CCC2)C1 (stereo unspecified)	-1	0	0	-1	4.3*
Cc1cccc(NC(=S)N/N=C/c2c[nH]c3ccccc23)c1	14*	-1	0	0	0
NC(=O)N/N=C/c1ccccc1OC(=O)c1cc2ccccc2oc1=O	4	1	1	-1	2
COC(=O)Cc1nnn2c1[C@H](C)[C@H](c1ccccc1Br)OC[C@H](C)C2	0	nt	-1	-1	-1
CCN1CCCC1CN(Cc1cc2cc(C)ccc2[nH]c1=O)C(=O)Nc1ccccc1OC (stereo unspecified)	1	0	3	-1	4.0*
O=c1c(-c2cccnc2)nc2ccccc2n1C(c1ccccn1)c1nc2ccccc2[nH]1 (stereo unspecified)	-1	nt	1	-1	0
c1ccc2oc(-c3ccn[nH]3)cc2c1	6	5.9*	5	-1	1
CC(Sc1nnc(COc2ccccc2)n1Cc1ccccc1)C(=O)O (stereo unspecified)	0	1	0	0.9*	1
CCOC(=O)CSc1ccc(-c2nc3ccccc3[nH]2)cn1	5	2	-1	-1	-1
CC(=O)Nc1ccc(C(=O)Nc2ccc(S(=O)(=O)N3CCOCC3)cc2)cc1	-1	1	0	-1	-1
CN1CC=C(c2ccccc2)N(c2ccc(Br)cc2)C1=O	7	nt	3	-1	0
CCN(CC(=O)Nc1ccc(NC(C)=O)cc1)C(=O)c1ccccc1SCc1c(C)noc1C	6	0	4	0	1
CSc1nc2ccc(NC(=O)c3ccc(=O)[nH]c3)cc2s1	0	-2	0	-1	0
CCCCCN1CCCCC(NC(=O)C(C)(C)C)C1=O (stereo unspecified)	-2	nt	-2	-2	-1
CCCC(=O)N1CCC1(C)C(=O)Nc1ccc2nccnc2c1 (stereo unspecified)	11*	nt	-1	-1	-1
O=C(COc1ccccc1Cl)Nc1cccnc1	12*	4	2	-1	3
NC(=O)CSc1nc2sc(-c3ccccc3)cc2c(=O)n1N	2	0	0	-1	0
O=c1[nH]c2ccc(NS(=O)(=O)c3ccc(F)c(Cl)c3)cc2[nH]1	-1	-1	0	-1	0
O=C(Nc1nc2ccccc2[nH]1)c1cc(F)cc(F)c1	10	1	5.6*	1	2
SMILES	hgDAF-12 ag	DAX1 inh-1	hcDAF12 agonist	ssDAF-12 act	DAX1 inh-2
CCNC(=S)Nc1ccc(NC(=O)c2ccccc2O)cc1	0	-2	2	1.6*	0
C=C(c1ccccc1)c1ccc(N(C)C)cc1	2	0	-1	-1	0
C/C(=N/NC(=O)c1ccc2c(c1)OCO2)c1ccc(Br)s1	3	1	0	0.9*	0
Brc1ccccc1OCCCn1cnc2ccccc21	11*	3	5	0	2
O=C(NC1CCCCC1)c1cccs1	2	-1	-1	-1	0
CC(=O)c1oc2ccccc2c1NC(=O)CCCN1C(=O)c2ccccc2C1=O	6	0	5.8*	0	4
O=C(NCCC1=CCCCC1)NC1CCCCC1	11*	1	4	0	3
CCn1c2ccccc2c2cc(NC(=O)CSc3nccc(=O)[nH]3)ccc21	1	-1	0	0	-1
Cc1c(C)c2ccc(OCC(=O)N3CCC(C(=O)O)CC3)cc2oc1=O	0	3	-1	-1	1
